Measurements taken from PubChem BioAssay (EPA / NIEHS).
Active and inactive are the calls of the source. The calls were made as follows: active = hit-call score of the fitted dose curve at least 0.9, where 1 is the maximum; inactive = score below 0.9.

Experiments:
[1] = ATG_GLI_CIS: Attagene CIS-FACTORIAL HepG2 Assay for human Zinc Finger Protein GLI1 (AID 2282945); conditions: HepG2, Attagene cis-factorial reporter mRNA, GLI element; actives raise or lower the signal
Summary of the method: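 Transiently transfected HepG2 cells report endogenous transcription factor activity via cis-element-driven reporter units. After 24 h compound exposure, reporter mRNA was measured by RT-PCR with capillary electrophoresis; bidirectional fitting against DMSO baseline.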

[2] = target: Bile acid receptor (Homo sapiens) (UniProt Q96RI1); test: ATG_IR1_CIS: Attagene CIS-FACTORIAL HepG2 Assay for human Nuclear Receptor Subfamily 1 Group H Member 4 (NR1H4), IR1 submotif (AID 2282946); conditions: IR1 reporter transcription, actives raise or lower the signal
Summary of the method: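 HepG2 cells transiently transfected with multiple cis-promoter-driven reporter units to measure endogenous transcription factor activity; 24 h exposure. Reporter mRNA read by RT-PCR, FAM labelling, HpaI digestion and capillary electrophoresis. Bidirectional fit versus DMSO.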

[3] = ATG_GRE_CIS: Attagene CIS-FACTORIAL HepG2 Assay for human Glucocorticoid Response Elements (GRE) (AID 2282947); conditions: HepG2 GRE cis-reporter, Attagene multiplex mRNA; actives raise or lower the signal
Summary of the method: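 Transiently transfected HepG2 cells carrying GRE cis-reporter units (endogenous TF activity) dosed 24 h; reporter mRNA quantified by RT-PCR, 6-FAM labelling, HpaI digestion and capillary electrophoresis. Bidirectional fit versus DMSO baseline.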

[4] = ATG_ISRE_CIS: Attagene CIS-FACTORIAL HepG2 Assay for human Interferon Regulatory Factor 1 (IRF1) binding to an Interferon-Stimulated Response Element (ISRE) (AID 2282948); conditions: HepG2 ISRE cis-reporter (Attagene), mRNA transcription readout; actives raise or lower the signal
Summary of the method: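 Transiently transfected HepG2 cells carrying cis-element reporter units, dosed 24 hours. Reporter mRNA quantified by RT-PCR, fluorescent primer extension, HpaI digestion and capillary electrophoresis. Bidirectional fitting relative to DMSO.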

[5] = ATG_M_32_CIS: Attagene CIS-FACTORIAL HepG2 Assay for M32 Transcription Factor (Internal Marker) (AID 2282949); conditions: HepG2 Attagene cis-factorial M32 reporter, mRNA; actives raise or lower the signal;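 also: background control marker of the multiplexed CIS panel rather than a real target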
Summary of the method: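 HepG2 cells transiently transfected with multiplexed cis-regulated reporter units, dosed 24 h. Reporter mRNA quantified by RT-PCR, 6-FAM labelling, HpaI digestion and capillary electrophoresis; bidirectional fit vs DMSO.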

[6] = ATG_M_06_CIS: Attagene CIS-FACTORIAL HepG2 Assay for M06 Transcription Factor (Internal Marker) (AID 2282950); conditions: HepG2 Attagene CIS-FACTORIAL M06 internal marker reporter; actives raise or lower the signal
Summary of the method: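 HepG2 cells transiently transfected with cis-regulated multiple reporter transcription units were exposed to chemical for 24 h; reporter mRNA was quantified by RT-PCR, 6-FAM primer labelling, HpaI digestion and capillary electrophoresis, fitted bidirectionally against DMSO.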

[7] = target: Hypoxia-inducible factor 1-alpha (Homo sapiens) (UniProt Q16665); test: ATG_HIF1a_CIS: Attagene CIS-FACTORIAL HepG2 Assay for human Hypoxia Inducible Factor 1 (HIF1A) (AID 2282951); conditions: HepG2 Attagene cis-factorial HIF1a reporter transcription; actives raise or lower the signal
Summary of the method: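 Fluorescence intensity of capillary-separated, 6-FAM-labelled reporter amplicons gives mRNA induction in HepG2 cells carrying transfected cis-promoter reporter units; cells exposed 24 h, responses fitted up or down from DMSO.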

[8] = target: Hepatocyte nuclear factor 6 (Homo sapiens) (UniProt Q9UBC0); test: ATG_HNF6_CIS: Attagene CIS-FACTORIAL HepG2 Assay for human Hepatocyte Nuclear Factor 6 (HNF6) (AID 2282952); conditions: HepG2 Attagene cis-factorial HNF6 reporter transcription; actives raise or lower the signal
Summary of the method: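 HepG2 cells transiently transfected with cis-element-driven multiplexed reporter units measuring endogenous transcription factor activity. After 24 h exposure, reporter mRNA quantified by RT-PCR, FAM-labelled fragments and capillary electrophoresis; bidirectional fitting versus DMSO.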

[9] = target: Heat shock factor protein 1 (Homo sapiens) (UniProt Q00613); test: ATG_HSE_CIS: Attagene CIS-FACTORIAL HepG2 Assay for human Heat Shock Transcription Factor 1 (HSE) (AID 2282953); conditions: HepG2 HSE cis-reporter, Attagene RNA transcription; actives raise or lower the signal
Summary of the method: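 HepG2 cells transiently transfected with multiple reporter transcription units under cis-regulatory promoter control, measuring endogenous transcription factor activity. After 24 h chemical exposure, reporter mRNA quantified by RT-PCR, fluorescent labelling, HpaI digestion and capillary electrophoresis; bidirectional fit versus DMSO.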

[10] = ATG_MRE_CIS: Attagene CIS-FACTORIAL HepG2 Assay for human Metal Responsive Element (MRE) (AID 2282954); conditions: HepG2 MRE cis-reporter transcription, Attagene multiplex; actives raise or lower the signal
Summary of the method: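 HepG2 cells transiently transfected with cis-element-driven reporter units; mRNA measured 24 h after dosing. Reporter transcripts quantified by RT-PCR, FAM labelling, HpaI digestion and capillary electrophoresis; bidirectional fit versus DMSO.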

Hepatocyte nuclear factor 6 (Homo sapiens), sequence (Q9UBC0 whole entry, looked up, the tested form may be a part): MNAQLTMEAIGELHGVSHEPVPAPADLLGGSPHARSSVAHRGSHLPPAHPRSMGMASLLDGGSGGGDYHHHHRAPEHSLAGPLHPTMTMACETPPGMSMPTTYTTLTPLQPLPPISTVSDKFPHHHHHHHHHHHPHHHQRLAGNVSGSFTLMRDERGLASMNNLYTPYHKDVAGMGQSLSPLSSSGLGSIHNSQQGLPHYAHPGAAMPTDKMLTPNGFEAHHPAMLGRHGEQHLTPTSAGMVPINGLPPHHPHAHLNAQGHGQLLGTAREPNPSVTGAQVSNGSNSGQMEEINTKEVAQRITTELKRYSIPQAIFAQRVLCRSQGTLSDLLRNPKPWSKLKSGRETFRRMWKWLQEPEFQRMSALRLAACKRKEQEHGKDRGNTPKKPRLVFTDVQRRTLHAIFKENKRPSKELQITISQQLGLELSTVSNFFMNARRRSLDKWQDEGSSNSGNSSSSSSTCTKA
Bile acid receptor (Homo sapiens), sequence (Q96RI1 whole entry, looked up): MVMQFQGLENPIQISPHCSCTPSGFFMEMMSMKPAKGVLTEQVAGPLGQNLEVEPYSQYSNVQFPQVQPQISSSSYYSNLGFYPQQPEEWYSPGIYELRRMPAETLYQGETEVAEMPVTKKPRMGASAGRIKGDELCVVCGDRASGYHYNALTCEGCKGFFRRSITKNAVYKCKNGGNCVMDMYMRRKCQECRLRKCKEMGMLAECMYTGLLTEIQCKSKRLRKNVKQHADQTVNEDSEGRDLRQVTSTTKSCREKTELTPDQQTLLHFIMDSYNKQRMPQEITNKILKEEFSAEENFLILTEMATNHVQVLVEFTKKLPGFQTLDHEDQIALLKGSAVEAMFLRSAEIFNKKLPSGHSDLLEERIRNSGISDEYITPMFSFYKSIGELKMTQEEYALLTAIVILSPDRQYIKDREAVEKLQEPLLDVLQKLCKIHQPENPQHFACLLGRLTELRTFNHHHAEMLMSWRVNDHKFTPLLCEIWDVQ
Heat shock factor protein 1 (Homo sapiens), sequence (Q00613 whole entry, looked up): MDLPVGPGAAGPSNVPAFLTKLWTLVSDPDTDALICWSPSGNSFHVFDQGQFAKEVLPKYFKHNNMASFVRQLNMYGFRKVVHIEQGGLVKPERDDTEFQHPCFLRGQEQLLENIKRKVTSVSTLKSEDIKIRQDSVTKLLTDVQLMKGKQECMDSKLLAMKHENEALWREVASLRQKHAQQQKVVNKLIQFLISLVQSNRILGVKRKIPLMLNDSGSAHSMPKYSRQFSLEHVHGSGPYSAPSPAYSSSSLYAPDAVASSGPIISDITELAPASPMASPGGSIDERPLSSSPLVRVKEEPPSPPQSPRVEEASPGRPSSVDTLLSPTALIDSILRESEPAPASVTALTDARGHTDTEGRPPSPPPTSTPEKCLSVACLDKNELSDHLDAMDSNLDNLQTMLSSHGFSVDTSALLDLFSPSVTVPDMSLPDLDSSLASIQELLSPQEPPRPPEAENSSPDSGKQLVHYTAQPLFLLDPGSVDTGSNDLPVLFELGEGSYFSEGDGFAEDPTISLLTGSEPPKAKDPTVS
Hypoxia-inducible factor 1-alpha (Homo sapiens), sequence (Q16665 whole entry, looked up): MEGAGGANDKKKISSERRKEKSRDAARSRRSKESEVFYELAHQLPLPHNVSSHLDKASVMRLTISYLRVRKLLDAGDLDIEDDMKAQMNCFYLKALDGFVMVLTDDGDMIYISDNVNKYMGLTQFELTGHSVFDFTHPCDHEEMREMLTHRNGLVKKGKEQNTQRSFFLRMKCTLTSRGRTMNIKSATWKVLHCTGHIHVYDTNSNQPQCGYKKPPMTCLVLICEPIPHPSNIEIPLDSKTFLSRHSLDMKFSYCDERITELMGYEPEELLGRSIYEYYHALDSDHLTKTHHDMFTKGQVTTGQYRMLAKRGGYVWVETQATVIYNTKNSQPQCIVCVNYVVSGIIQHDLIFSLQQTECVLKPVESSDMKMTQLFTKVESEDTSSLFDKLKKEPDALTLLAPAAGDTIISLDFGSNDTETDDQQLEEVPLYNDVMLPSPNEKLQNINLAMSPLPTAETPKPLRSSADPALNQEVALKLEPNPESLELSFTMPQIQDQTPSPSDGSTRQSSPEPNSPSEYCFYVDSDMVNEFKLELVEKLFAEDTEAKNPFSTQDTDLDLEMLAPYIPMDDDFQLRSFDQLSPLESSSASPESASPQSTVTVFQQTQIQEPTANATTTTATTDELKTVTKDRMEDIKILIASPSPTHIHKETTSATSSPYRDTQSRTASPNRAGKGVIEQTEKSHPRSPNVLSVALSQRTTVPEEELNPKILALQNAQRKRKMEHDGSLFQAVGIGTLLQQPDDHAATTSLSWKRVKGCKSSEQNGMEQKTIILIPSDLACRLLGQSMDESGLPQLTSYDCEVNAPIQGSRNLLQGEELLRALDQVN

Compound	outcome [1]	outcome [2]	outcome [3]	AC50 [4]	outcome [5]	outcome [6]	outcome [7]	outcome [8]	outcome [9]	outcome [10]	outcome [4]	AC50 [7]	AC50 [9]	AC50 [10]	AC50 [1]	AC50 [2]	AC50 [8]
CCCC(=O)OCC(COC(=O)CCC)OC(=O)CCC	inactive	inactive	inactive	53 µM (active)	inactive	inactive	inactive	inactive	inactive	inactive							
Cc1cc(=O)[nH]c(C(C)C)n1	inactive	inactive	inactive		inactive	inactive	inactive	inactive	inactive	inactive	inactive						
NC(=O)C(F)(F)C(F)(F)C(F)(F)C(F)(F)C(N)=O	inactive	inactive	inactive		inactive	inactive	inactive	inactive	inactive	inactive	inactive						
Brc1nc2ccccc2s1	inactive	inactive	inactive		inactive	inactive		inactive		inactive	inactive	125 µM (active)	89.7 µM (active)				
O=C(O)C(F)(F)C(F)(F)C(F)(F)OC(F)(C(F)(F)F)C(F)(F)F	inactive	inactive	inactive		inactive	inactive	inactive	inactive	inactive	inactive	inactive						
CCCCCCCCCCCC(=O)Cl	inactive	inactive	inactive		inactive	inactive	inactive	inactive	inactive	inactive	inactive						
CCCCOC(=O)[C@H](C)O	inactive	inactive	inactive		inactive	inactive	inactive	inactive	inactive	inactive	inactive						
OCC(F)(F)C(F)(F)C(F)(F)CO	inactive	inactive	inactive		inactive	inactive	inactive	inactive	inactive	inactive	inactive						
CC1=CCC(=O)O1	inactive	inactive	inactive		inactive	inactive	inactive	inactive	inactive	inactive	inactive						
NS(=O)(=O)C(F)(F)C(F)(F)C(F)(F)C(F)(F)C(F)(F)C(F)(F)F	inactive	inactive	inactive		inactive	inactive	inactive	inactive	inactive		inactive			59 µM (active)			
CC(C)Nc1ccc(NC(C)C)c2c1C(=O)c1ccccc1C2=O	inactive	inactive	inactive		inactive	inactive	inactive	inactive	inactive	inactive	inactive						
CC(=O)C=O	inactive	inactive	inactive		inactive	inactive	inactive	inactive	inactive	inactive	inactive						
CCCCCCCCCCCCC[N+](C)(C)Cc1ccccc1	inactive	inactive	inactive		inactive	inactive	inactive	inactive	inactive	inactive	inactive						
CC(O)C#CC(C)O (stereo not given)			inactive	99.5 µM (active)	inactive	inactive	inactive						78.2 µM (active)	57.2 µM (active)	142 µM (active)	67.7 µM (active)	70.5 µM (active)
OCCCC(F)(F)C(F)(F)C(F)(F)C(F)(F)C(F)(F)C(F)(F)C(F)(F)C(F)(F)F	inactive	inactive	inactive	50 µM (active)	inactive	inactive	inactive	inactive	inactive	inactive							
CCN(CC)c1ccc(N=Nc2ccccc2)cc1	inactive	inactive	inactive		inactive	inactive	inactive	inactive			inactive		144 µM (active)	7.22 µM (active)			
CCn1c2ccccc2c2ccccc21	inactive	inactive	inactive		inactive	inactive	inactive	inactive	inactive		inactive			73.9 µM (active)			
CCN(CC)c1ccc(C=O)c(O)c1	inactive	inactive	inactive	75.4 µM (active)	inactive	inactive	inactive	inactive	inactive					52.2 µM (active)			
CC(C)(C)c1cc(CCC(=O)OCC(COC(=O)CCc2cc(C(C)(C)C)c(O)c(C(C)(C)C)c2)(COC(=O)CCc2cc(C(C)(C)C)c(O)c(C(C)(C)C)c2)COC(=O)CCc2cc(C(C)(C)C)c(O)c(C(C)(C)C)c2)cc(C(C)(C)C)c1O	inactive	inactive	inactive		inactive	inactive	inactive	inactive	inactive	inactive	inactive						
OCC(F)(F)C(F)(F)C(F)(F)C(F)(F)C(F)(F)C(F)(F)C(F)(F)C(F)(F)CO	inactive	inactive	inactive		inactive	inactive	inactive	inactive	inactive	inactive	inactive						
c1ccc(C[P+](c2ccccc2)(c2ccccc2)c2ccccc2)cc1	inactive	inactive	inactive	31.3 µM (active)	inactive	inactive	inactive	inactive	inactive					59.4 µM (active)			
CSc1ccc(Cl)cc1	inactive	inactive	inactive		inactive	inactive	inactive	inactive	inactive	inactive	inactive						
O=C(O)CCC(F)(F)C(F)(F)C(F)(F)F	inactive	inactive	inactive		inactive	inactive	inactive	inactive	inactive	inactive	inactive						
C=CC(=O)OCC(F)(F)C(F)(F)C(F)(F)COC(=O)C=C	inactive	inactive	inactive	35.9 µM (active)	inactive	inactive	inactive	inactive	inactive					33.2 µM (active)			
